Experimental data: PubChem BioAssay AID602370 (National Center for Advancing Translational Sciences (NCATS), 2012)
The other results are listed elsewhere or left out. Records with an inconclusive call do not appear. Calls of active or inactive are those of the source. Calls follow the shape of the dose curve; as a rule, active = well fitted inhibition curve with a large enough effect; inconclusive = small, poorly fitted or top-dose-only effect; inactive = no such curve, though single readings can be large or run the other way.

The compounds below were run against 4'-phosphopantetheinyl transferase Sfp (Bacillus subtilis (strain 168)) (UniProt P39135) (assay: qHTS Assay for Inhibitors of Bacillus subtilis Sfp phosphopantetheinyl transferase (PPTase): SAR Round 2). Settings: purified Sfp enzyme, PPTase activity.
Source text: The covalent attachment of a phosphopantetheinyl (4'-PP) arm to a variety of synthases and other proteins is a key posttranslational protein modification. The 4'-PP is installed on the proteins post-translationally from coenzyme A (CoA) on a conserved serine residue by action of phosphopantetheinyl transferase (PPTase) enzymes. Phosphopantetheinylation is essential for synthase activity, and removal of the PPTase gene precludes natural product synthesis in microorganisms, or in the case of fatty acid biosynthesis, renders the organism unviable. PPTase enzymes belong to a distinct structural superfamily. Within bacteria, these enzymes are grouped into two classes based upon primary structure, the AcpS-Type and Sfp-Type PPTases.
Sfp-type PPTases, corresponding to an activator of surfactin production in Bacillus subtilis, are responsible for modifying type I polyketide and nonribosomal peptide synthases of prokaryotes. Sfp-type PPTases are responsible for the activation of a variety of pathogen-associated virulence factors. Among these compounds are toxins such as mycolactone from Mycobacterium ulcerans, siderophores such as vibriobactin from Vibrio cholerae or mycobactin from Mycobacterium tuberculosis, as well as the mycolic acids which form the waxy cell wall of Mycobacteria. The biosyntheses of these natural products are considered attractive targets for drug design.
In search of small molecule Sfp-PPTase inhibitors, a fluorescence quenching assay was developed for detection of Bacillus subtilis Sfp-PPTase enzymatic activity in a miniaturized high-throughput format. The consensus ybbr acceptor peptide […] was N-terminally labeled with Black Hole Quencher-2 (BHQ-2) and used in combination with rhodamine-labeled coenzyme A as a co-substrate.
Inhibition of Sfp-PPTase was detected by recording the fluorescence intensity change over a 30-minute reaction period at a 525 nm excitation and 598 nm emission. Reagents were supplied by Michael Burkart and Timothy Foley, University of California at San Diego.
NIH Chemical Genomics Center [NCGC]
NIH Molecular Libraries Probe Centers Network [MLPCN]
Assay Submitter (PI): Michale Burkart, University of California, San Diego
Assay Buffer: 50 mM Hepes-Na pH 7.6, 10 mM MgCl2, 0.01% Nonidet P-40, and 0.01% BSA.
3 uL of Sfp-PPTase enzyme (final concentration 15 nM) and 1 uL of substrate mixture (final concentration for rhodamine-CoA and BHQ-2-YbbR 5 uM and 12.5 uM, respectively) dispensed in columns 1, 2, 5 - 48. Columns 1 and 2 used to generate neutral control (uninhibited reaction)
Three uL of reagents, consisting of buffer (in columns 3 and 4 as negative control) and Sfp-PPTase (in columns 1, 2, 5 - 48) were dispensed into 1,536-well Greiner black solid bottom plate. Compounds (23 nL) were transferred via Kalypsys pintool equipped with 1,536-pin array. The plate was incubated for 15 min at room temperature, followed by the addition of 1 uL substrate to start the reaction. The plate was then centrifuged at 1000 rpm for 15 seconds, and the fluorescence intensity recorded on a ViewLux High-throughput CCD imager (Perkin-Elmer) using standard BODIPY optics (525 nm excitation and 598 nm emission). The plate was then incubated for 30 minutes, and a second read on the ViewLux was performed. The fluorescence intensity difference over the 30-minute period was used to calculate the respective reaction rate for each well.

Potency, active:
COc1cccc(NC(=S)N2CCN(c3ccccc3C(F)(F)F)CC2)n1 3.24 µM, Cc1cc(C)nc(NC(=S)N2CCN(c3cccc(C(F)(F)F)c3)CC2)c1 0.51 µM, Cc1cc(C)nc(NC(=S)N2CCN(c3cccc(C#N)c3)CC2)c1 1.62 µM, Cc1cc(C)nc(NC(=S)N2CCN(c3ccc4nonc4c3)CC2)c1 6.46 µM, COc1ccnc(NC(=S)N2CCN(c3ncc(C(F)(F)F)cc3Cl)CC2)c1 0.29 µM, Cc1cc(C)nc(NC(=S)N2CCN(c3ccc(Cl)cc3C(F)(F)F)CC2)c1 0.58 µM, Cc1ccc(N2CCN(C(=S)Nc3cc(C)ccn3)CC2)cc1 5.13 µM, Cc1cc(C)nc(NC(=S)N2CCN(c3ccc(Cl)cc3F)CC2)c1 0.91 µM
